These results are taken from PubChem BioAssay (NCI).

The panel holds about 83,000 compounds, 20% with a hit somewhere; the sample as a whole holds those more often.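 Note: values are percent growth. 100 is the growth of untreated cells, values between 100 and 0 indicate rising inhibition; between -100 and 0 indicates cell death.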 Values without a mark were called inactive. Active and inactive are the calls of the source. How the source made its calls: active means growth percent below 10; inactive means the rest.

This experiment has as its system SK-MEL-28 melanoma. The experiment can be described thus: NCI-60 one-dose screen, 48 h (100 = growth as untreated, 0 = no growth, -100 = all killed). The conditions noted are these: 10 µM unless noted.
For the compound `N#CCCN1C(=O)CCC1C(=O)O` (configuration not stated), the growth was 124%.
On to `Cc1c(-c2ccc(C3CCCCC3)cc2)nc2ccc(F)cc2c1C(=O)O`, for which the growth was 60.8%.
As to `O=C(OCc1ccccc1)n1nnc2ccccc21`, the growth was 101%.
For the compound `CCOC(=O)Nc1nccs1`, the growth was 111%.
In the case of `CCC(/C=C\C(C)=O)CC`, the growth was 101%.
In the case of `OCC(O)COc1ccc(Cl)cc1Cl` (configuration not stated) it was 96.5%.
With `CSc1nsc(N)n1`, the growth is 106%.
With `CC(=O)Nc1ncc(S(=O)(=O)c2ccc([N+](=O)[O-])cc2)s1`, the growth is 111%.
In the case of `Cc1ccc(N2C(=O)c3cccc4c(N)c(S(=O)(=O)O)cc(c34)C2=O)cc1` it was 124%.
As to `Oc1cccnc1CN1CCCC1`, the growth was 107%.
With `CC(C)c1ccc(C(=O)OCCCl)cc1`, the growth was 92%.
In the case of `CCOP(=O)(OCC)/C(=C\N1C(=O)CC(=O)NC1=S)C(=O)OC` it was 107%.
In the case of `Cc1cc2c(C(C)C)c(O)c(O)c(C=Nc3ccccc3[N+](=O)[O-])c2c(O)c1-c1c(C)cc2c(C(C)C)c(O)c(O)c(C=Nc3ccccc3[N+](=O)[O-])c2c1O` it was 98.3%; in that of `COc1ccc(/C=N/NC(=O)COCC(=O)N/N=C/c2ccc(OC)cc2)cc1`, 100%; in that of `CCOC(=O)CSCCC#N`, 96.6%.
As for `CCCCCCCCNC(=O)C(C)C`, the figure is 101%; as for `C1=NCCc2ccccc21`, 110%.
Turning to `O=[N+]([O-])c1ccc(-c2nc(N(CCO)CCO)c3ccccc3n2)o1`, the growth is -64.8% (active).
In the case of `Cc1cc(CO)c(O)c(CO)c1`, the growth is 108%.
As for `CC(=O)Nc1ccc(/C=C2\SC(=S)N(/C=C(\C(C)=O)C(N)=O)C2=O)cc1`, the figure is 93.4%.
In the case of `C=CCC(OC(C)=O)c1ccc(C(C)C)cc1` (configuration not stated) it was 120%; in that of `CCOc1ccc2c(c1)c(C)cc(C)[n+]2CC`, 102%.
Regarding `CCOC(=O)C(COS(C)(=O)=O)(COS(C)(=O)=O)C(=O)OCC`, the growth is 105%.
`CC(=O)NC(O)C(Cl)Cl` (configuration not stated): the growth was 103%.
In the case of `Cc1cc2c3ccc(C)[n+](C)c3ccc2n1C` it was 86%.
`O=C(CC(CC(=O)c1ccccc1)c1ccccn1)c1ccccc1`: the growth is 110%.
In the case of `CCOC(=O)C1(N)CCCCC1`, the growth was 165%.
As for `C=C(OC(C)=O)c1ccccc1`, the figure is 118%; as for `COc1cccc(C(=O)NNC(=O)c2cccc3ccccc23)c1`, 117%; as for `O=Cc1ccc(F)cc1`, 102%.
As for `Clc1ccc(C(SCc2ccccc2)SCc2ccccc2)cc1`, the growth is 96.3%.
For the compound `C=COC(=O)CCOCC(CC)CCCC` (configuration not stated), the growth is 113%.
In the case of `NC(=S)c1c(N)n(C2OC(CO)C(O)C2O)c2ncnc(N)c12` (configuration not stated), the growth is -46.8% (active).
As for `CCCCc1ccc2nc(NC(=O)OC)[nH]c2c1`, the figure is 58.8%; as for `CC(=O)C1C(=O)C(=O)N(c2cccc([N+](=O)[O-])c2)C1=O` (configuration not stated), 107%.
On to `Cc1cccnc1NC1OC(=O)c2ccccc21` (configuration not stated), for which the growth is 112%.
In the case of `CSc1nc2[nH]ncc2c(=O)[nH]1`, the growth is 106%.
